In PubChem BioAssay AID455 (Sanford-Burnham Center for Chemical Genomics, 2006):
Among all 10,000 compounds or so, about 20 (0.2%) were called active. This is one part of a sample in which actives are shown more often than they occur.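 How the source made its calls: active means a compound raising TNF-alpha-driven VCAM-1 surface staining, with its hit status upheld on visual or statistical review; inactive means the rest, including hits rejected on review.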

Assay: enhancers of VCAM-1 display on endothelial cells, cell-based, plate reader, pooled HUVEC, TNFa stimulus (AID 455);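 on augmentation: 0% = TNFa plus DMSO wells and 100% = a visually confirmed top hit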
Conditions: HUVEC TNFa-induced VCAM-1 immunofluorescence; hits give high values, 100% set by best visually verified hit,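 tested at 5 µM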

| SMILES | augmentation |
| --- | --- |
| O=C(CSc1nnnn1-c1ccccc1)Nc1ccc(Cl)cc1 | inactive |
| Cc1nc2cc(NC(=O)N3c4ccccc4CC3C)ccc2o1 (stereo unspecified) | inactive |
| CCOC(=O)C1CN(S(=O)(=O)c2ccc(C)cc2)CCN1S(=O)(=O)c1ccc(C)cc1 (stereo unspecified) | inactive |
| O=c1oc2c3c4c(cc2cc1-c1nc2ccccc2[nH]1)CCCN4CCC3 | 100% (active) |
| O=C(NCCCn1ccnc1)c1cnn2c1NC(c1ccccc1)CC2C(F)(F)F (stereo unspecified) | inactive |
| Cc1cccc(C(=O)N2CCN(C(=O)c3cccc(C)c3)C(C)C2)c1 (stereo unspecified) | inactive |
| S=C(c1ccc(N2CCOCC2)cc1)N1CCCCC1 | inactive |
| COc1ccc(S(=O)(=O)Nc2ccc(S(=O)(=O)N3CCCCC3)cc2)cc1OC | inactive |
| CCCCOc1ccc(CSc2n[nH]c(C)n2)cc1 | inactive |
| FC(F)Sc1nnc(-c2cccs2)n1-c1ccccc1 | inactive |
| CN(C)c1ccc(CNn2cnnc2)cc1 | inactive |
| C=CCn1c(-c2ccc(OC)cc2)nc2ccccc21 | inactive |
| Cc1ccnc(SCCn2c(N3CCCCC3)nc3c2c(=O)n(C)c(=O)n3C)n1 | inactive |
| CCOc1ccc(OCC)c(NC(=O)CCCN2C(=O)c3cccnc3C2=O)c1 | inactive |
| Cc1ccc(NC(=O)CSc2nnc(CSc3nc(C)cc(C)n3)n2Cc2ccco2)c(C)c1 | inactive |
| COC(=O)c1ccc(CNC(=O)CSc2nc3sc(C)c(C)c3c(=O)n2C)o1 | inactive |
| Cc1ccc(Br)cc1S(=O)(=O)N1CCN(c2ccccc2)CC1 | inactive |
| O=C(Nc1nc(-c2ccc(S(=O)(=O)N3CCCCCC3)cc2)cs1)c1cccs1 | inactive |
| c1coc(Cn2nnnc2CN2CCN(C3CCCC3)CC2)c1 | inactive |
| O=C(CSc1nnc2ccccn12)NCCN1C(=O)CSC1=O | inactive |
| O=c1cc(C(F)F)oc2c1ccc1ccccc12 | 97% (active) |
| Cc1csc(NC(=O)c2ccccc2C(=O)O)n1 | inactive |

| SMILES | augmentation |
| --- | --- |
| COCc1nnc(SCC(=O)NC(C)c2ccccc2)n1-c1ccccc1 (stereo unspecified) | inactive |
| CN(CCNC(=O)c1ccc(N2CCCC2=O)cc1)CCc1ccccc1 | inactive |
| CC(C)N=c1cc2n(-c3ccc(Cl)cc3)c3ccccc3nc-2cc1Nc1ccc(Cl)cc1 | 74% (active) |
| O=C1CCCN1CCCNc1ncnc2c1[nH]c1ccc(Cl)cc12 | inactive |
| CCOc1ccc(N(C(C)=O)C2C=CS(=O)(=O)C2)cc1 (stereo unspecified) | inactive |
| O=C(Nc1ccccc1-c1nc2ccccc2o1)c1ccc2c(c1)OCCO2 | inactive |
| CCN1CCN(c2nc(C)nc3c2sc(=S)n3C)CC1 | inactive |
| O=C(Nc1cccc(F)c1)c1ccc2c(c1)OCO2 | inactive |
| COc1ccc(-c2nnc(SCC(=O)NC(=O)NCc3ccco3)o2)cc1 | inactive |
| CCOc1ccccc1N1CC(O)=C(c2nc3ccccc3s2)C1=N | inactive |
| Cc1nn(-c2ccccc2)c2c1C(c1c(C)[nH]c(C#N)c1C)C(C#N)=C(N)O2 (stereo unspecified) | inactive |
| CN(C)c1ccc(/C=C/c2ccncc2)cc1 | 42.9% (active) |
| CCC(=O)N1CCc2cc(S(=O)(=O)CCC(=O)Nc3nc(C)cs3)ccc21 | inactive |
| CSc1nc2c(ccc3ccccc32)o1 | inactive |
| COc1ccc(C(=O)N2CCCc3ccccc32)cc1 | inactive |
| O=C(Nc1ccc2c(c1)OCO2)N1CCN(c2ncccn2)CC1 | inactive |
| Cc1cc(C)nc(N2CCCC(C(=O)Nc3nc4ccc(S(C)(=O)=O)cc4s3)C2)n1 (stereo unspecified) | inactive |
| C=CCSc1n[nH]c(-c2ccc(OC)cc2)n1 | inactive |
| CCOC(=O)C1=C(C)NC(=O)NC1c1ccc(OCCO)c(OC)c1 (stereo unspecified) | inactive |
| O=C(OC1CCOC1=O)c1ccc2ccccc2n1 (stereo unspecified) | inactive |
| CCCCC(NS(=O)(=O)c1ccc(OC)cc1)C(=O)O (stereo unspecified) | 66.3% (active) |
| COc1cc(-c2nc(S(=O)(=O)c3ccccc3)c(N3CCOCC3)o2)cc(OC)c1OC | inactive |

| SMILES | augmentation |
| --- | --- |
| CC(=O)c1cccc(NC(=O)N2C3CCC2CC(O)(c2cccnc2)C3)c1 (stereo unspecified) | inactive |
| CCOc1cc(N2CCOCC2)c(OCC)cc1NC(=O)CSc1cccc[n+]1[O-] | inactive |
| COc1ccc(C(=O)CN2C3=NCCCN3c3ccccc32)cc1OC | 71.2% (active) |
| CCOC(=O)Cc1cc(=O)n2[nH]c(C)c(-c3ccc(OC)cc3)c2n1 | inactive |
| COc1ccc(N2CCN(CCNS(=O)(=O)c3cccc4nsnc34)CC2)cc1 | inactive |
| O=C(NCCc1c[nH]c2ccccc12)c1cnc2n(c1=O)CCS2 | inactive |
| CCOc1ccccc1C(=O)NC(C)c1ccc2c(c1)OCO2 (stereo unspecified) | inactive |
| COC(=O)Cc1c(C)c2ccc(OCC(=O)N3CCOCC3)cc2oc1=O | inactive |
| Oc1cccc(C=NCc2ccccc2)c1O | 61.8% (active) |
| CC(=O)Nc1ccc(N2CCN(Cc3ccccc3F)CC2)cc1 | inactive |
| Cc1ccn2cc(CCNC(=O)CC(C)(C)C)nc2c1 | inactive |
| O=C(CSc1nnc(-c2ccccc2)o1)N1CCc2ccccc2C1 | inactive |
| CCOC(=O)N1CCN(C(=O)Cn2ncn3nc(-c4cccs4)cc3c2=O)CC1 | inactive |
| COc1cccc(-n2c(C)nc3c(cnn3-c3ccc(Cl)cc3)c2=O)c1 | inactive |
| Cc1ccc(S(=O)(=O)NC(=O)c2cc(C)n(CCCn3ccnc3)c2C)cc1 | inactive |
| COc1ccc(Cn2c(CCCO)nc3ccccc32)cc1OC | inactive |
| CCN(CC)c1ccc2cc(-c3nc4ccccc4[nH]3)c(=O)oc2c1 | 100% (active) |
| Cn1cccc1-c1nc2ccc(NC(=O)c3ccco3)cc2[nH]1 | 65.1% (inactive) |
| CCN(CC)c1ccc2cc(NC(=O)CCC(=O)O)c(=O)oc2c1 | inactive |
| O=c1c2[nH]c3ccccc3c2ncn1CCCn1ccnc1 | inactive |
| CCOC(=O)c1ccc(N(CC(=O)NC2CCCC2)C(=O)CNC(=O)c2ccco2)cc1 | inactive |
| COc1cc(NC(=O)CN(c2cc(C)cc(C)c2)S(=O)(=O)c2c(C)noc2C)cc(OC)c1 | inactive |

| SMILES | augmentation |
| --- | --- |
| COc1cc2c(cc1OC)-c1cc(OCc3cccnc3)nc(=O)n1CC2 | inactive |
| CC1/C(=N/O)C(CN(C)C)C2CC1C2(C)C (stereo unspecified) | inactive |
| O=C(O)c1ccc2c3c(ncnc13)-c1ccccc1C2=O | inactive |
| Cc1c(Cl)cccc1N1C(=O)c2ccccc2C1=O | inactive |
| CCc1ccccc1NC(=O)C(CC)Sc1nc2cc3c(cc2c(=O)n1Cc1ccco1)OCO3 (stereo unspecified) | inactive |
| COC(=O)c1ccc(CSc2nc(-c3ccc(OC)cc3)nc3c2c(=O)n(C)c(=O)n3C)o1 | inactive |
| CCCc1ccc(C(C)NC(=O)c2cnccn2)cc1 (stereo unspecified) | inactive |
| COc1ccc(S(=O)(=O)Nc2ccc(F)c(Cl)c2)cc1OC | 70.4% (active) |
| O=C1CCCN1Cc1ncnn1-c1ccccc1 | inactive |
| CN(C)c1ccc(C2C3=C(CCCC3=O)OC3=C2C(=O)CCC3)cc1 | inactive |
| Cc1ccc(C)c(N2CCN(C(=O)c3ccc(CS(=O)(=O)c4ccccc4C)o3)CC2)c1 | inactive |
| COc1ccc(-c2nnc(SCC(=O)NC(C)c3ccccc3)o2)cc1 (stereo unspecified) | inactive |
| COc1ccc(NC(=O)c2ccco2)cc1NC(=O)c1cccs1 | inactive |
| Cc1cc(C)c2c(n1)nn1c(C3CC3)cc(C(F)(F)F)nc21 | inactive |
| O=c1c2cn[nH]c2nc(SCc2ccc3c(c2)OCCO3)n1-c1ccccc1 | inactive |
| Cn1c(Cc2ccccc2)nnc1SCC(=O)c1ccc(Br)s1 | inactive |
| COc1ccccc1C1/C(=C(\O)c2c(C)nc3c(C)cccn23)C(=O)C(=O)N1CCCN(C)C (stereo unspecified) | inactive |
| O=C(Nc1cccc2ncccc12)c1ccc2c(c1)OCCO2 | 81% (active) |
| Cc1cc(OCC(O)CN2CCN(CCO)CC2)ccc1C(C)C (stereo unspecified) | inactive |
| COc1cccc(NC(=O)N2CCN(c3cccc(C)c3C)CC2)c1 | 100% (active) |
| CCOC(=O)c1cc(CC)sc1NC(=O)COC | inactive |
| CCCC(=O)Nc1cc(C)c(NC(=O)c2ccccn2)cn1 | inactive |

| SMILES | augmentation |
| --- | --- |
| CC1=C(C(=O)OC2CCCC2)C(c2ccc(C)o2)C2=C(CC(c3cccs3)CC2=O)N1 (stereo unspecified) | inactive |
| Nc1nc(N2C(=O)C3CC=CCC3C2=O)nn1-c1ccccc1 (stereo unspecified) | inactive |
| c1ccc(CN2C3=NCCCN3c3ccccc32)cc1 | inactive |
| Cc1cc(=O)n2nc(N3CCCC(C(=O)N4CCc5ccccc54)C3)sc2n1 (stereo unspecified) | inactive |
| CCCC(=O)NCCc1cc2c(C)ccc(C)c2[nH]c1=O | inactive |
| CCc1cc2ccc(C)cc2nc1SCC(=O)N1CCN(C(=O)c2ccco2)CC1 | inactive |
| CC(=O)N1C(=O)C2(C(C#N)=C(N)Oc3cc(C)oc(=O)c32)c2ccccc21 (stereo unspecified) | inactive |
| COc1ccccc1CN1CC(C(=O)N2CCN(c3ccc(F)cc3)CC2)CC1=O (stereo unspecified) | inactive |
| COc1ccc(CCn2c(-c3ccco3)nc3nc4ccccc4nc32)cc1 | inactive |
| CCc1nc(N[C@@H](Cc2c[nH]c3ccccc23)C(=O)O)c2oc3ccccc3c2n1 | inactive |
| COc1ccccc1C1CC(c2ccc(C)cc2)Nc2ncnn21 (stereo unspecified) | inactive |
| Cc1ccc(S(=O)(=O)N2CCC(C(=O)NCCN3CCCCCC3)CC2)cc1 | inactive |
| CC(=O)Nc1cc(N2C(=O)CCC2=O)ccc1Cl | inactive |
| CCc1nnc(NC(=O)c2ccc(S(=O)(=O)NCC(C)C)cc2)s1 | inactive |
| O=C(Nc1ccc2nc(-c3cccs3)[nH]c2c1)c1ccco1 | 72.4% (active) |
| O=C1C2CCCN2C(c2ccc(Cl)cc2)N1c1nccs1 (stereo unspecified) | inactive |
| CC(=O)c1ccccc1NS(=O)(=O)c1c(C)nn(-c2ccccc2)c1C | inactive |
| O=C(Cn1c(NCCO)nc2ccccc21)c1ccccc1 | inactive |
